From PubChem BioAssay (NCATS)
Unmarked numbers belong to inactive results. Records with an inconclusive call do not appear. Activity calls are given as the source filed them. Unless noted, the call rests on the fitted dose curve; in most records, active means well fitted curve in the direction sought with a large enough effect; inconclusive means small, poorly fitted or top-dose-only effect, or another doubt; inactive means no such curve, though single readings can be large; an effect the other way counts as inactive or inconclusive.

Assays:
[1] = target: Lysosomal acid glucosylceramidase (Homo sapiens) (UniProt P04062); experiment: Glucocerebrosidase-p2 (AID 348; in the data active means potency below about 10 µM; further: potency means the concentration at half of the fitted maximal effect); settings: purified GBA, blue fluorogenic substrate, 40 min
In short: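 Normal human glucocerebrosidase (0.2 nM) with blue fluorogenic substrate (80 uM final) in citrate/phosphate pH 5.9 with 10mM sodium taurocholate, 0.01% tween-20; 40 min RT, NaOH/glycine stop; fluorescence Ex 365/Em 440; AC50 from a titration from 0.6 nM upwards.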

[2] = AP1 Signaling Pathway (AID 357; active means well fitted curve in either direction with a large enough effect, not every such curve was filed as active; further: on the % scale 0 is the no-effect control and ±100 the full control effect); settings: ME-180 AP-1-bla reporter, EGF-induced, beta-lactamase ratio, 5 h; at 7.69 µM (top of the series) unless noted
In short: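 ME-180 cells with beta-lactamase reporter under AP-1 response element, stimulated with EC50 EGF; compounds tested in titration series, 5 h at 37 °C. CCF4 substrate added 2.5 h at room temperature; 460/530 nm emission ratio gave %activity and AC50.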

[3] = target: Cytochrome P450 1A2 (Homo sapiens) (UniProt P05177); experiment: p450-cyp1a2 (AID 410; calls by dose curve; further: potency means the concentration at half of the fitted maximal effect)
In short: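 Read-out is luminescence from luciferin produced by CYP1A2 demethylation of Luciferin-ME (100uM, at Km). Detection reagent stopped the 60 min NADPH-dependent reaction; signals were normalized to 57 uM furafylline.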

[4] = NFAT Signaling Pathway (AID 444; active means well fitted curve in either direction with a large enough effect, not every such curve was filed as active;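 further: carbachol stimulus at about its EC50 of 1 µM final; on the % scale 0 is the no-effect control and ±100 the full control effect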); settings: Jurkat NFAT-bla M1, carbachol, beta-lactamase ratio, 5 h; at 7.69 µM (top of the series) unless noted
In short: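 Jurkat cells carrying an NFAT-driven β-lactamase reporter and co-transfected muscarinic M1 receptor were treated with compound plus carbachol (1 uM final, an EC50 level) for 5 h at 37 °C. CCF4 loading followed for 1 h at RT; 460/530 nm ratio gave %activity.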

[5] = Stat Signaling Pathway (AID 446; active means well fitted curve in either direction with a large enough effect, not every such curve was filed as active;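 further: ME-180 cervical cancer cells given 40 pM IL-6 alongside compound; SIE-controlled beta-lactamase reporter measured as 460/530 nm FRET emission ratio; on the % scale 0 is the no-effect control and ±100 the full control effect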); settings: ME-180 (cervical carcinoma) SIE beta-lactamase reporter, IL-6 stimulated, 5 h; at 7.69 µM (top of the series) unless noted
In short: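 Overnight-plated ME-180 cells bearing a STAT Inducible Element beta-lactamase reporter; 5 h co-exposure to compound and 40 pM IL-6; values normalized to 300 pM IL-6 and 125 nM JAK inhibitor controls.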

[6] = target: Glucocorticoid receptor (Homo sapiens) (UniProt P04150); experiment: GR-GFP Redistribution (AID 450;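 active means compounds whose dose series gives a full or clear partial fitted curve of increased nuclear translocation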; further: potency means the concentration at half of the fitted maximal effect); settings: U2OS GR-GFP nuclear translocation, laser cytometry, 2 h
[7] = target: Glucocorticoid receptor (Homo sapiens) (UniProt P04150); experiment: GR-EFC Redistribution (AID 451; calls by dose curve; further: potency means the concentration at half of the fitted maximal effect); settings: CHO-K1 GR-EFC translocation, beta-gal luminescence, 2 h
In short: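 CHO-K1 cells stably expressing nuclear-localized β-gal enzyme acceptor and GR fused C-terminally to the enzyme donor fragment; ligand-driven nuclear translocation restores β-gal by complementation. Compounds titrated up to 46 uM final, 2 h at 37 °C; luminescence read.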

[8] = target: Mitogen-activated protein kinase 10 (Mus musculus) (UniProt Q61831); experiment: JNK3 AlphaScreen Assay (AID 530; active means well fitted curve in either direction with a large enough effect, not every such curve was filed as active;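 further: kinase came from lysate of stimulated human HepG2 cells; signal reports phosphorylation of biotinylated GST-cJun 1-79 at Ser73 with 10 µM ATP; on the % scale 0 is the no-effect control and ±100 the full control effect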)
In short: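 Biotinylated GST-cJun(1-79) served as substrate for JNK3 in HepG2 lysates stimulated with IL-1beta and TNF-alpha. ATP was 10 uM final, pH 7.6. Ser73 phosphorylation was quantified by AlphaScreen (680 nm excitation).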

[9] = target: 3',5'-cyclic-AMP phosphodiesterase 4B (Homo sapiens) (UniProt Q07343); experiment: qHTS Assay for Inhibitors of PDE-IV (AID 607; active means well fitted activation curve with a large enough effect in the main read-out, with a control signal flat, not every such curve was filed as active; further: % of control where 0% means no effect)
In short: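 Live HEK293 cells with a modified cyclic nucleotide-gated (CNG) channel report intracellular cAMP via membrane-potential dye fluorescence (ex 535/em 590 nm). Endogenous PDE-IV was targeted. Compounds were tested at up to 22.9 uM final; RO 20-1724 100 uM served as control.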

[10] = target: Cytochrome P450 3A4 (Homo sapiens) (UniProt P08684); experiment: qHTS Assay for Activators of Cytochrome P450 3A4 (AID 885); further: nearly all actives have a fitted effect of over 65% in size
In short: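 Using 20nM recombinant human CYP3A4 in potassium phosphate (200mM), substrate Luciferin-PPXE at 25uM, luminescent luciferin detection followed a 60-min RT NADPH reaction; data scaled to 57 uM ketoconazole.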

[11] = target: Cytochrome P450 2C19 (Homo sapiens) (UniProt P33261); experiment: qHTS Assay for Inhibitors and Substrates of Cytochrome P450 2C19 (AID 899); further: potency means the concentration at half of the fitted maximal effect; nearly all actives have a fitted effect of over 60% in size
In short: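 Human CYP2C19 (5nM) with Luciferin-H EGE at 10uM (its KM) in 50mM KPO4 was preincubated with compound for 10 min at 37C. NADPH regeneration started a 60 min 37C reaction. Luciferin was read by luminescence, normalized to 57uM ketoconazole.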

[12] = target: Dual specificity protein kinase CLK4 (Homo sapiens) (UniProt Q9HAZ1); experiment: qHTS Assay for Inhibitors of CDC-like Kinase 4 (Kinase-Glo Assay) (AID 1770); further: potency means the concentration at half of the fitted maximal effect; nearly all actives have a fitted effect of over 65% in size
In short: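 25 nM Clk4 with 100 uM RS repeat peptide and 1 uM ATP (final) in Tris pH7.5, 10 mM MgCl2, 4.5 h at room temperature. Remaining ATP measured by Kinase-Glo luciferase luminescence.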

[13] = target: Dual specificity protein kinase CLK4 (Homo sapiens) (UniProt Q9HAZ1); experiment: qHTS Assay for Inhibitors of CDC-like Kinase 4 (ADP-Glo Assay) (AID 1771); further: potency means the concentration at half of the fitted maximal effect; nearly all actives have a fitted effect of over 70% in size
In short: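 In this ADP-Glo format, 1 uM ATP and 100 uM RS peptide served as substrates for 25 nM Clk4 in Mg2+/EGTA/DTT/Triton buffer; reactions ran 1 hr at room temperature before luminescent ADP quantification.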

[14] = target: Ubiquitin carboxyl-terminal hydrolase 1 (Homo sapiens) (UniProt O94782); experiment: Inhibitors of USP1/UAF1: Pilot qHTS (AID 504865);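 further: rhodamine fluorescence freed from ubiquitin-rhodamine substrate followed over time; top concentration of the series differs between compounds; on the % scale 0 is the no-effect control and ±100 the full control effect; nearly all actives have a fitted effect of over 35% in size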
In short: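 USP1/UAF1 complex at 1 nM preincubated 15 min at room temperature with compound, then Ub-Rho substrate added at 150 nM final. Fluorescence (480/540 nm) read kinetically in 50 mM HEPES pH 7.8, 0.5 mM EDTA, 1 mM TCEP, 0.1 mg/ml BSA, 0.01% Tween-20.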

[15] = Primary qHTS for small molecule stabilizers of the endoplasmic reticulum resident proteome: Secreted ER Calcium Modulated Protein (SERCaMP) assay (AID 1508630); further: on the % scale 0 is the no-effect control and ±100 the full control effect
In short: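 The SH-SY5Y reporter protocol was run at 3 concentrations up to 38.3 uM (primary) or 11 concentrations (follow-up): 16 h compound, 100 nM thapsigargin for 4 h, then extracellular luciferase luminescence.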

[16] = target: Cytochrome P450 3A4 (Homo sapiens) (UniProt P08684); experiment: qHTS Assay for Inhibitors and Substrates of Cytochrome P450 3A4 (AID 884); further: potency means the concentration at half of the fitted maximal effect; nearly all actives have a fitted effect of over 50% in size
In short: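 Luminescent readout of luciferin produced by CYP3A4 (20 nM) dealkylation of Luciferin-PPXE, 25 uM (its KM). NADPH-driven reaction ran 60 min at RT after 10 min compound preincubation; data scaled to 57 uM ketoconazole as 100% inhibition.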

[17] = target: Cytochrome P450 2D6 (Homo sapiens) (UniProt P10635); experiment: qHTS Assay for Inhibitors and Substrates of Cytochrome P450 2D6 (AID 891); further: potency means the concentration at half of the fitted maximal effect; nearly all actives have a fitted effect of over 60% in size
In short: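 Luminescent read-out of luciferin formed by 5 nM human CYP2D6 demethylating 30 uM Luciferin-ME EGE (Km level) over 60 min at room temperature after NADPH regeneration addition. Data normalized to full inhibition by 1.43 uM quinidine.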

Sequence of Glucocorticoid receptor (Homo sapiens) (P04150 whole entry, looked up, the tested form may be a part): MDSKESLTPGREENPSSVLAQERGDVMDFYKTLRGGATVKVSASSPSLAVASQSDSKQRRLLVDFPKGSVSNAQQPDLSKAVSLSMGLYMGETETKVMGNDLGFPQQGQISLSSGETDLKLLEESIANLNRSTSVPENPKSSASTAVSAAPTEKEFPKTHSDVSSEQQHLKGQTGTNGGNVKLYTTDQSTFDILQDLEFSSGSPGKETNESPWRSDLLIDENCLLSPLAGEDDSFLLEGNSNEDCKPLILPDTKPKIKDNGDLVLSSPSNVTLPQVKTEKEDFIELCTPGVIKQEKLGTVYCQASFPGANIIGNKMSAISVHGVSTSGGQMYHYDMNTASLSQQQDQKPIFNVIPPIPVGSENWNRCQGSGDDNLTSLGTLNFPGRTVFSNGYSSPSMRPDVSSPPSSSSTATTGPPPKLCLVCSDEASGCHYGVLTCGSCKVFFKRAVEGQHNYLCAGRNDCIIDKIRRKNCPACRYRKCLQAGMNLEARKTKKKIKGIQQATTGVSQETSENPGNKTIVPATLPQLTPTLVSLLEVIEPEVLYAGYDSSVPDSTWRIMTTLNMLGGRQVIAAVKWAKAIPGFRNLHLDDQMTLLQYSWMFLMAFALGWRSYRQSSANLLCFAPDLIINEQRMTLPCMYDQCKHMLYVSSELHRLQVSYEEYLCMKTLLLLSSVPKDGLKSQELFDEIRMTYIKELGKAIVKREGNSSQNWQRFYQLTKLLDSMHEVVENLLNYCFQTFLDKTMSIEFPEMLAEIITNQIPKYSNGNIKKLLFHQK
Sequence of Ubiquitin carboxyl-terminal hydrolase 1 (Homo sapiens) (O94782 whole entry, looked up): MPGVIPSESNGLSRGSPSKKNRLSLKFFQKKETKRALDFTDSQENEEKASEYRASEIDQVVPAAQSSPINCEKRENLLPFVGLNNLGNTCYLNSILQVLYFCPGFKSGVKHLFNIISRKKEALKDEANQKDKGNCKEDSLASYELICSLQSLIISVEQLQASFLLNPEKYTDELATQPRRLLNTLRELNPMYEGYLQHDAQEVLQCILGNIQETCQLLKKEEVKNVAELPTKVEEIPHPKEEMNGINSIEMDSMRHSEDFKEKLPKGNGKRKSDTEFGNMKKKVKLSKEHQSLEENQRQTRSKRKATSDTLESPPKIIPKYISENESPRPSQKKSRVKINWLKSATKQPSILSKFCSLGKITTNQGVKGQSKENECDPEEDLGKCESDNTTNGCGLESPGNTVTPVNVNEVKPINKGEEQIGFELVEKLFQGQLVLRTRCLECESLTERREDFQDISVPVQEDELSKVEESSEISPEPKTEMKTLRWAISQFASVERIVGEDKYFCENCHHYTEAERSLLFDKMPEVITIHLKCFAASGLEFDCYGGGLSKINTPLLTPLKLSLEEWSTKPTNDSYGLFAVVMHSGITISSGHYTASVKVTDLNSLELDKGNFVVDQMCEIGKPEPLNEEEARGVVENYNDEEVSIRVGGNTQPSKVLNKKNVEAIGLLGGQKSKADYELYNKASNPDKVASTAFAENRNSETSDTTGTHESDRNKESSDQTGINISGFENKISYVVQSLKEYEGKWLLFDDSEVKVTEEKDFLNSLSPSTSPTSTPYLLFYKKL
Sequence of Cytochrome P450 1A2 (Homo sapiens) (P05177 whole entry, looked up): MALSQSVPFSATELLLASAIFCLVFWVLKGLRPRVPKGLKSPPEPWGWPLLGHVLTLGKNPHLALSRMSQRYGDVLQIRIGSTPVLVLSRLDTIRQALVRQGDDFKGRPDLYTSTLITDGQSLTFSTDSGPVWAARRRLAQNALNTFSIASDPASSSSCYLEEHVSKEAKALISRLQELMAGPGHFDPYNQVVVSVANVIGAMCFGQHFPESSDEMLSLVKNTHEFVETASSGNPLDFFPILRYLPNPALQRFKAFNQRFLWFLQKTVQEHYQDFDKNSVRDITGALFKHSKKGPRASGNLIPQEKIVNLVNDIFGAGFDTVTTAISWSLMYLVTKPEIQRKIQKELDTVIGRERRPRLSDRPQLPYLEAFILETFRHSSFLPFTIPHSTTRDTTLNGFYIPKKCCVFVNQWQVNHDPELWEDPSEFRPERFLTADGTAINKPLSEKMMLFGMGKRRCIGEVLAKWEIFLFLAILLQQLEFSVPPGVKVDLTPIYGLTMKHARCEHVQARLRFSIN
Sequence of Dual specificity protein kinase CLK4 (Homo sapiens) (Q9HAZ1 whole entry, looked up): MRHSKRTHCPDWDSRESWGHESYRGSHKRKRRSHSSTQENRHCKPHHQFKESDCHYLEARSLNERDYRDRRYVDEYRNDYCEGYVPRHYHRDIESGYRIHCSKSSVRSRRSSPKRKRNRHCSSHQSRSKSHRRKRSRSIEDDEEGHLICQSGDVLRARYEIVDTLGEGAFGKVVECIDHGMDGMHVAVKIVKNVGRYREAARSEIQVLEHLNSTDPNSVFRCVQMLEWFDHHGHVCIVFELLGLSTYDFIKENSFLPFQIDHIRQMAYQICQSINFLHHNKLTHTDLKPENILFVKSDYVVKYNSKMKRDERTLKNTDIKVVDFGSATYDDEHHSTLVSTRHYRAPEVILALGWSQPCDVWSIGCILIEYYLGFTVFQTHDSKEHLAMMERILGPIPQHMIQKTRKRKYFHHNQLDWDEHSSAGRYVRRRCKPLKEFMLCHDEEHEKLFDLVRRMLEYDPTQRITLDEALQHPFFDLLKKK
Sequence of Cytochrome P450 3A4 (Homo sapiens) (P08684 whole entry, looked up): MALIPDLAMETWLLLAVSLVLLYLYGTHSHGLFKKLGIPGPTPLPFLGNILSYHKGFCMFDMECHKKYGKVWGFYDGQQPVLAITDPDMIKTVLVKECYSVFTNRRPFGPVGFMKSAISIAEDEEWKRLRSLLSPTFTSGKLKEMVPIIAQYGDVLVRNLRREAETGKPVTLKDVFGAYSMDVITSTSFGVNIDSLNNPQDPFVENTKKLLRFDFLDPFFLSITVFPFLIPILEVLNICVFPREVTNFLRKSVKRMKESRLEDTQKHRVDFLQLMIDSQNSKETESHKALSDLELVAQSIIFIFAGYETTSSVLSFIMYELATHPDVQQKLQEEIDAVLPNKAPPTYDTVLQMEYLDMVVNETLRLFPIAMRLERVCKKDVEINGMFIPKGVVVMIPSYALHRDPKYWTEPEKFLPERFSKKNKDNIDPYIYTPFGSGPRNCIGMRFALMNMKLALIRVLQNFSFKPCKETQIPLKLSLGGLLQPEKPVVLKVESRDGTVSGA
Sequence of 3',5'-cyclic-AMP phosphodiesterase 4B (Homo sapiens) (Q07343 whole entry, looked up): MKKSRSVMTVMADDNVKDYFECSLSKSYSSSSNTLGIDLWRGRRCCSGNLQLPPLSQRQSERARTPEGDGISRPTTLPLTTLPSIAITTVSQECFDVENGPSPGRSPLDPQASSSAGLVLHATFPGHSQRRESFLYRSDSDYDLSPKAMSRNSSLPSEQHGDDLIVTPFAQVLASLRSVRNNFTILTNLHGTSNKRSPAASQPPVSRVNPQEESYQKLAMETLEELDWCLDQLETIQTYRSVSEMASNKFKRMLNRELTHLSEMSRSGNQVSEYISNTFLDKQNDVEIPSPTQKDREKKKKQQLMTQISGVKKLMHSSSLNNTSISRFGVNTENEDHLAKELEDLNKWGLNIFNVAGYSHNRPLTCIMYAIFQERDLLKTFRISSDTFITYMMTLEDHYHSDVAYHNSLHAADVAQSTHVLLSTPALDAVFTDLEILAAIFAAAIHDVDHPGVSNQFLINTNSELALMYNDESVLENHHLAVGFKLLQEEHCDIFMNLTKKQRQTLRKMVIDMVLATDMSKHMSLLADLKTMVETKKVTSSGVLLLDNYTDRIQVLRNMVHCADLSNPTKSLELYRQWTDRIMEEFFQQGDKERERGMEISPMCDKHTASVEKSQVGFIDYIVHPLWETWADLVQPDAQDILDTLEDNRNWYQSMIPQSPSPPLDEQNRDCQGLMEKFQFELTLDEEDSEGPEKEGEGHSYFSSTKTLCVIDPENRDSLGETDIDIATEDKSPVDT
Sequence of Lysosomal acid glucosylceramidase (Homo sapiens) (P04062 whole entry, looked up): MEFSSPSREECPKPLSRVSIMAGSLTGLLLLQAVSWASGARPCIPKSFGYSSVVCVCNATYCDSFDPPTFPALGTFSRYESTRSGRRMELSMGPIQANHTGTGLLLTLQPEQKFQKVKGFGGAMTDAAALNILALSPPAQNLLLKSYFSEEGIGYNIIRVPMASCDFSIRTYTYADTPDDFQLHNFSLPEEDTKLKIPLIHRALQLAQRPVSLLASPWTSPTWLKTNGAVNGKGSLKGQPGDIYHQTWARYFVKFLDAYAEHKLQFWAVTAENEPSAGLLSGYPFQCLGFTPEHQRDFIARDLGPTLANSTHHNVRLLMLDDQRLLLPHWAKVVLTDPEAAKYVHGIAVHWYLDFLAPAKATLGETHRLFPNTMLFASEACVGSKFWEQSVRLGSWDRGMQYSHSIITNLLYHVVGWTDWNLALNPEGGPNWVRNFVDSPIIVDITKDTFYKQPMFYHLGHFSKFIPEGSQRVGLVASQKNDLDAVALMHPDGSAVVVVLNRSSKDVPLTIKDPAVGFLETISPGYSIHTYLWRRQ
Sequence of Cytochrome P450 2C19 (Homo sapiens) (P33261 whole entry, looked up): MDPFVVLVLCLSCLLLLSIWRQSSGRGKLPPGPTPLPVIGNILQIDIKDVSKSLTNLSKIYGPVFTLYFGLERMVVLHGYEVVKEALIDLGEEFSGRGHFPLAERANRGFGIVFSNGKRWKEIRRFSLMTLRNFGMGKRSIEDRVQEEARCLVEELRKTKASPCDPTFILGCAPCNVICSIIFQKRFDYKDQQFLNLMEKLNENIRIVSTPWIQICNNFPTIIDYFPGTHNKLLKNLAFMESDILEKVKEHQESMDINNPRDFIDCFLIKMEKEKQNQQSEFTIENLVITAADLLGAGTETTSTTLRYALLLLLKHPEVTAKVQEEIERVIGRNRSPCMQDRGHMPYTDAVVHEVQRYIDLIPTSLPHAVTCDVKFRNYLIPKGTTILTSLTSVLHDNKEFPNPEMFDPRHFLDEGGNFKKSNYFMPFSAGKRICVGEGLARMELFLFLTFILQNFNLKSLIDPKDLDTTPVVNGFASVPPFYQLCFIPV

Compound: COc1cccc(-c2cc(NCc3ccccc3OC)ncn2)c1
- Potency [1]: > 11.4 µM
- activity change, negative = inhibition [2]: -14.5%
- Potency [3]: 1.26 µM (active)
- activity change, negative = inhibition [4]: 6.41%
- activity, negative = inhibition [5]: -1.37%
- Potency [6]: > 46 µM
- Potency [7]: > 46 µM
- Potency [8]: inactive
- Potency [9]: inactive
- Potency [10]: inactive
- Potency [11]: 7.94 µM (active)
- Potency [12]: 15.8 µM (active)
- Potency [13]: 28.2 µM (active)
- Potency [14]: inactive
- outcome [15]: inactive

Compound: Cc1noc(C)c1-c1nccc(NCc2cccs2)n1
- Potency [1]: > 11.4 µM
- activity change, negative = inhibition [2]: 3.65%
- Potency [3]: 0.501 µM (active)
- activity change, negative = inhibition [4]: -16.6%
- activity, negative = inhibition [5]: 2.65%
- Potency [6]: > 46 µM
- Potency [7]: > 46 µM
- Potency [8]: inactive
- Potency [10]: inactive
- Potency [12]: 22.4 µM (active)
- Potency [13]: 35.5 µM (active)
- outcome [15]: inactive

Compound: c1cncc(-c2ccc3ncnc(NCCN4CCOCC4)c3c2)c1
- Potency [1]: > 11.4 µM
- activity change, negative = inhibition [2]: -1.94%
- Potency [3]: 1 µM (active)
- activity change, negative = inhibition [4]: 26%
- activity, negative = inhibition [5]: 2.95%
- Potency [6]: > 46 µM
- Potency [7]: > 46 µM
- Potency [8]: inactive
- Potency [9]: inactive
- Potency [10]: inactive
- Potency [12]: 15.8 µM (active)
- Potency [13]: 17.8 µM (active)
- Potency [14]: inactive
- outcome [15]: inactive

Compound: COc1cccc(-c2nccc(NCc3ccccc3OC)n2)c1
- Potency [1]: > 11.4 µM
- activity change, negative = inhibition [2]: -18.4%
- Potency [3]: 1.26 µM (active)
- activity change, negative = inhibition [4]: 11.8%
- activity, negative = inhibition [5]: -8.4%
- Potency [6]: > 46 µM
- Potency [7]: > 46 µM
- Potency [8]: inactive
- Potency [9]: inactive
- Potency [16]: 2.51 µM (active)
- Potency [10]: inactive
- Potency [17]: 0.398 µM (active)
- Potency [11]: 5.01 µM (active)
- Potency [12]: 22.4 µM (active)
- Potency [13]: 14.1 µM (active)
- outcome [15]: inactive

Compound: COc1ccccc1CCn1c(=O)cnc2cncnc21
- Potency [1]: > 11.4 µM
- activity change, negative = inhibition [2]: -0.594%
- activity change, negative = inhibition [4]: 6.39%
- activity, negative = inhibition [5]: -7.13%
- Potency [6]: > 9.22 µM
- Potency [7]: > 46 µM
- Potency [8]: inactive
- Potency [9]: inactive
- Potency [12]: 17.8 µM (active)
- Potency [13]: 25.1 µM (active)
- Potency [14]: inactive
- outcome [15]: inactive

Compound: FC(F)(F)c1ccccc1-c1nccc(-n2ccnc2)n1
- Potency [1]: > 11.4 µM
- activity change, negative = inhibition [2]: -7.77%
- activity change, negative = inhibition [4]: 2.35%
- activity, negative = inhibition [5]: 0.859%
- Potency [6]: > 46 µM
- Potency [7]: > 46 µM
- Potency [8]: inactive
- Potency [12]: 15.8 µM (active)
- Potency [13]: 25.1 µM (active)
- Potency [14]: inactive
- outcome [15]: inactive
